A selection: hits, their analogues and other compounds. The true share with any hit is near 0.2%.
Bcl-W Bim block: inhibitors of Bim binding to Bcl-W, primary screen, biochemical, multiplexed, bead-based flow cytometry. Bim peptide-Bcl-W binding. inhibition, % at 10 µM. 190,000 tested, 0.02% active;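 further: 0% = bound tracer without compound and 100% = peptide blocker; higher means less fluorescent Bim peptide bound to Bcl-W beads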
Bim-Bcl-2: inhibitors of Bim-Bcl-2 binding, primary screen, biochemical, multiplexed, human Bcl-2 family; AID 950, 2007; 190,000 tested, 0.06% active; Bead-based flow cytometry, Bim peptide-Bcl-2 binding; inhibition, % at 10 µM; in the data active means inhibition above about 40%;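 further: 0% = no compound wells with probe peptide and 100% = reference peptide inhibitor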
Target sequence (P10415 whole entry, looked up): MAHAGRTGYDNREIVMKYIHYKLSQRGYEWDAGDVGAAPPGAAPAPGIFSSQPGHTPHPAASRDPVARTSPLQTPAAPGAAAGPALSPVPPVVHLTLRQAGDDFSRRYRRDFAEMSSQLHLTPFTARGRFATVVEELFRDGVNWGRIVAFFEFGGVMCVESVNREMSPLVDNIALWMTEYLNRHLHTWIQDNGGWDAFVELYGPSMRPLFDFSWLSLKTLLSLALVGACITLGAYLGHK
Bfl-1 Bim block: inhibitors of Bim binding to Bfl-1, primary screen, biochemical, multiplexed, bead-based flow cytometry; Bcl-2-related protein A1 (Homo sapiens), Q16548; Bim-Bfl-1 binding inhibition; inhibition, % at 10 µM; 190,000 tested, 0.12% active; AID 1008, 2008;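 further: 0% = wells without compound plus tracer and 100% = blocker peptide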
Bim-Bcl-B: inhibitors of Bim-Bcl-B binding, primary screen, biochemical, multiplexed, human Bcl-2 family; Bcl-2-like protein 10 (Homo sapiens), Q9HD36; AID 951, 2007; bead-based flow cytometry, Bim peptide-Bcl-B binding; inhibition, % at 10 µM; 190,000 tested, 0.073% active;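 further: 0% = tracer peptide without compound and 100% = reference inhibitor peptide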
Bim-Bcl-XL: inhibitors of Bim-Bcl-XL binding, primary screen, biochemical, multiplexed, bead flow cytometry, human Bcl-XL; Bcl-2-like protein 1 (Homo sapiens), Q07817; 190,000 tested, 0.04% active; inhibition, % at 10 µM; Bim peptide-Bcl-XL binding, fluorescence
Starred values were filed as active, the others as inactive. Unless noted, no stated cut-off is given here; in the data, active means inhibition above about 40%.

SMILES	Bcl-W Bim block	Bim-Bcl-2	Bfl-1 Bim block	Bim-Bcl-B	Bim-Bcl-XL
CN(C)c1ccc(C=C2C(=O)NC(=S)NC2=O)cc1[N+](=O)[O-]	-3	1	0	-4	0
C[N+](C)(C)Cc1ccccc1	0	0	-2	-1	-3
CN1CCN(c2ccc(N)cc2)CC1	23	10	15	61*	19
CCCC(C)C1(CC)C(=O)NC(=Nc2ccc(OC)cc2)NC1=O (centres undefined)	-5	0	0	-6	-7
O=C1NC(=O)C(=Cc2ccc(-c3cc(Cl)ccc3[N+](=O)[O-])o2)C(=O)N1	8	9	45*	3	-2
CN(C)c1ccc(C=C2C(=O)NC(=O)NC2=O)cc1[N+](=O)[O-]	16	13	48*	7	5

Source: PubChem BioAssay (NMMLSC)
